Screening results deposited in PubChem BioAssay by Center for Chemical Genomics, University of Michigan.
Dicer processing = inhibitors of Dicer pre-microRNA processing, primary screen, biochemical, cat-ELCCA, chemiluminescence | 47,000 tested, 6% active | z-score at 25 µM | cat-ELCCA pre-miR-21 Dicer processing; hits give high values | Endoribonuclease Dicer (Homo sapiens), Q9UPY3; in the data active = z-score above about 3, passing the limit was not always enough;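 also: higher signal means more uncleaved substrate so more Dicer inhibition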
Hits are given with their value. The entries come from a sample that favours hits as a whole.

CCOC(=O)C1=C(C)NC2=C(C(=O)CC(c3cccs3)C2)C1c1cccs1 (centres undefined) was read as Dicer processing inactive.
`CCC(C)OC(=O)C(C)Oc1ccc2c(=O)c(Oc3ccccc3Cl)coc2c1` (centres undefined) gave Dicer processing inactive.
`CCCCCn1c(SCc2cc(=O)[nH]c(C34CC5CC(CC(C5)C3)C4)n2)n[nH]c1=O` gave Dicer processing inactive.
For Cc1ccc(CSc2nc3ncccc3[nH]2)cc1 the results were Dicer processing 4.3.
C=CCN1C(=O)C2(/C(=C(/O)c3ccccc3)C(=O)C(=O)N2CCN2CCOCC2)c2ccccc21 (centres undefined) was read as Dicer processing inactive.
For Cc1ccc(C2C3=C(Nc4c2c(=O)n(C)c(=O)n4C)c2ccccc2C3=O)cc1 (centres undefined) the results were Dicer processing inactive.
Oc1ccc(Cl)cc1Sc1cc(Cl)ccc1O was read as Dicer processing 3.2.
`CC(C)(C)Nc1nc(C(=O)O)nc(N2CCOCC2)n1` gave Dicer processing inactive.
Screening COc1ccc(C2CC(=O)C3=C(C2)Nc2ccccc2NC3c2ccccc2Cl)cc1OC (centres undefined) returned Dicer processing inactive.
Screening Cc1ccc(C(=O)c2ccc(Br)cc2)cc1S(N)(=O)=O returned Dicer processing inactive.
For O=C1/C(=C/c2ccco2)COC/C1=C\c1ccco1 the results were Dicer processing inactive.
O=C1CC(c2ccc(O)cc2)Oc2cc(O)ccc21 (centres undefined) was read as Dicer processing 4.8.
For NC(=S)N/N=C/c1c(Sc2ccc(Cl)cc2)nc2sccn12 the results were Dicer processing inactive.
`O=C1Nc2ccc(Cl)cc2C(c2ccccc2)=Nc2ccccc21` gave Dicer processing inactive.
`Clc1ccccc1CNc1nc2ccccc2n1CCN1CCOCC1` gave Dicer processing 6.5.
Screening COC(=O)c1cc(COc2ccc3c(oc(=O)c4cc(OC)ccc43)c2C)c(C)o1 returned Dicer processing inactive.
`c1ccc(C2CCCC(c3ccccc3)S2)cc1` (centres undefined) gave Dicer processing 4.77.
For O=C(NC(=O)c1ccccc1O)c1ccoc1 the results were Dicer processing inactive.
For O=C1CC(Cc2ccccc2)C(=O)N1c1cccc(Cl)c1 (centres undefined) the results were Dicer processing inactive.
Screening COc1cc(CNCCC2CCOC(C)(C)C2)ccc1O (centres undefined) returned Dicer processing inactive.
`Clc1ccc(Nc2nnns2)cc1` gave Dicer processing inactive.
`OCCN1CCN(Cn2nnc3ccccc32)CC1` gave Dicer processing inactive.
For CCn1c(/C=C/c2c[nH]c3ccccc23)nc2ccccc2c1=O the results were Dicer processing 3.
`CCSCCOC(=O)C1=C(C)NC2=C(C(=O)CC(c3cccs3)C2)C1c1ccc(F)cc1` (centres undefined) gave Dicer processing inactive.
`CCOC(=O)C(=CNc1cc(C(C)(C)C)sc1C(=O)OC)C(=O)OCC` gave Dicer processing inactive.
Cc1ncc(CSc2nc(C(C)(C)C)cs2)c(CO)c1O was read as Dicer processing inactive.
For CCC(c1ccccc1)c1nnc(N)s1 (centres undefined) the results were Dicer processing 4.2.
Screening COc1ccc(Cl)cc1N1C(=O)c2ccncc2C1=O returned Dicer processing inactive.
`Fc1ccccc1CN1CCN(C2CCN(Cc3ccccc3)CC2)CC1` gave Dicer processing inactive.
CC(=O)Oc1ccc(C2C(C#N)=C(C)NC3=C2C(=O)CC(c2ccccc2)C3)cc1 (centres undefined) was read as Dicer processing inactive.
Screening COc1cc(C2C(C(=O)OC3CCCC3)=C(C)NC3=C2C(=O)CCC3)cc(Br)c1O (centres undefined) returned Dicer processing inactive.
`O=C(O)CCCCOc1ccc2oc3ccccc3c(=O)c2c1` gave Dicer processing inactive.
COc1ccc(OCc2nnc3n2N=C(c2ccc(Br)cc2)CS3)cc1 was read as Dicer processing 3.
For Cc1ccnc(SCC2=NN(c3nc(C)cc(C)n3)C(=O)C2)n1 the results were Dicer processing inactive.
`Cn1c2c(c(=O)[nH]c1=O)C(c1ccc(-c3ccccc3)cc1)C1=C(N2)c2ccccc2C1=O` (centres undefined) gave Dicer processing 4.6.
Screening Cc1ccc(S(=O)(=O)n2c(=S)[nH]c3cc(C)ccc32)cc1 returned Dicer processing inactive.
`Cc1cc(=O)[nH]c(SCc2ccccc2Cl)n1` gave Dicer processing inactive.
CCOC(=O)CSc1nc2ccc(C(F)(F)F)cc2[nH]1 was read as Dicer processing inactive.
COc1cccc(C(Nc2cc(C)ccn2)c2ccc3cccnc3c2O)c1 (centres undefined) was read as Dicer processing inactive.
For N=C(N)SCc1cc2ccccc2o1 the results were Dicer processing 3.2.
For O=C(Oc1c(Cl)cc(Cl)c2cccnc12)c1cccs1 the results were Dicer processing inactive.
Screening COc1cc(CNc2ncn[nH]2)cc(Cl)c1OC returned Dicer processing inactive.
CCOc1ccc(S(=O)(=O)n2cnc(C)c2)c(C)c1C was read as Dicer processing inactive.
`COc1ccc(Cl)cc1NC(=O)Nc1sccc1-c1nc2ccccc2s1` gave Dicer processing 5.1.
`Cn1c(SCC(=O)c2ccccc2)nnc1-c1cc(C(C)(C)C)nn1Cc1ccc(F)cc1` gave Dicer processing inactive.
Screening CS(=O)(=O)N1CCN(C2c3ccccc3-c3ccccc32)CC1 returned Dicer processing inactive.
Screening CSC/C(N)=N/S(=O)(=O)c1ccc(Cl)cc1 returned Dicer processing inactive.
Screening COc1nc2c(c(-c3ccc(Cl)cc3Cl)c1C#N)CCc1ccccc1-2 returned Dicer processing 3.1.
Screening Cc1cc(NC(=O)C2=C(O)c3ccccc3S(=O)(=O)N2C)no1 returned Dicer processing inactive.
Screening Brc1cccc(-c2nc3ccccc3[nH]2)c1 returned Dicer processing inactive.
For c1ccc(NCc2ccc3c(c2)OCO3)cc1 the results were Dicer processing inactive.
For S=C1CC(c2ccccc2)Sc2ccccc2N1 (centres undefined) the results were Dicer processing inactive.
c1ccc(-c2csc(NN=C3C4CC5CC(C4)CC3C5)n2)cc1 was read as Dicer processing inactive.
For O=C(Nc1cccc(Cl)c1)N1CCN(c2nsc3ccccc23)CC1 the results were Dicer processing inactive.
CCOC(=O)C1=C(CC)NC2=C(C(=O)CCC2)C1c1ccc(Cl)cc1 (centres undefined) was read as Dicer processing inactive.
For CCCCN(C)Cc1c(C)[nH]c2ccc(Br)cc2c1=O the results were Dicer processing inactive.
For Cc1[nH]c2ccccc2c1C(=O)CN1CCOCC1 the results were Dicer processing inactive.
`Cc1ccc(C2Nc3ccccc3NC3=C2C(=O)CC(C)(C)C3)c(O)c1` (centres undefined) gave Dicer processing inactive.
`COc1ccc2c(c1)CCC1=C2NC(=S)NC1c1ccc(C)cc1` (centres undefined) gave Dicer processing inactive.
Screening O=C1C2C(c3ccc(F)cc3)OC3(C(=O)c4ccccc4C3=O)C2C(=O)N1Cc1ccc(Cl)cc1 (centres undefined) returned Dicer processing inactive.
`CCOC(=O)c1ccc2oc3ccc(O)cc3c(=O)c2c1` gave Dicer processing inactive.
